Data reported in PubChem BioAssay AID1159580 (chemical genetic matrix, 2015).
Screen size: about 5,500 compounds; about 2,000 (36%) were called active. Another 18% or so got no clear call; they are omitted. Cut-off read from the data, not from the text of the source: active = normalized growth mostly below about 0.91 (no sharp cut-off); inconclusive = no clear call, values can overlap the other calls; inactive = mostly above about 0.92. This is one part of the list.

Assay: chemical genetic growth profiling, strain panel (AID 1159580);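 note: tested at 20 µM; growth read once vehicle control cultures reached saturation at 30 °C; 1 = growth at the plate median or of vehicle wells; lower values mean less growth of the strain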
Details: growth OD

Measured: normalized growth

CCC(C)C(=O)c1c(O)c(C)c2oc3c(C)c(O)c(C(=O)C(C)CC)c(O)c3c2c1O (stereo not drawn)
inactive: S. cerevisiae deletion strains, locus YAL021C, strain ccr4, stronger effect = lower value 0.972 | S. cerevisiae deletion strains, locus YAL026C, strain drs2, stronger effect = lower value 0.982 | S. cerevisiae deletion strains, locus YAL030W, strain snc1, stronger effect = lower value 0.983 | S. cerevisiae deletion strains, locus YBL061C, strain skt5, stronger effect = lower value 0.98 | S. cerevisiae deletion strains, locus YBR009C, strain hhf1, stronger effect = lower value 0.977 | S. cerevisiae deletion strains, locus YBR021W, strain FUR4, stronger effect = lower value 1.05 | S. cerevisiae deletion strains, locus YBR023C, strain chs3, stronger effect = lower value 0.971 | S. cerevisiae deletion strains, locus YBR171W, strain sec66, stronger effect = lower value 0.995 | S. cerevisiae deletion strains, locus YBR229C, strain ROT2, stronger effect = lower value 0.996 | S. cerevisiae deletion strains, locus YBR231C, strain swc5, stronger effect = lower value 0.925 | S. cerevisiae deletion strains, locus YBR279W, strain paf1, stronger effect = lower value 0.988 | S. cerevisiae deletion strains, locus YCL011C, strain gbp2, stronger effect = lower value 0.98 | S. cerevisiae deletion strains, locus YCL016C, strain dcc1, stronger effect = lower value 0.973 | S. cerevisiae deletion strains, locus YCL029C, strain bik1, stronger effect = lower value 0.943 | S. cerevisiae deletion strains, locus YCL069W, strain vba3, stronger effect = lower value 1 | S. cerevisiae deletion strains, locus YCR088W, strain abp1, stronger effect = lower value 0.997 | S. cerevisiae deletion strains, locus YDL005C, strain med2, stronger effect = lower value 0.979 | S. cerevisiae deletion strains, locus YDL035C, strain GPR1, stronger effect = lower value 0.953 | S. cerevisiae deletion strains, locus YDL040C, strain nat1, stronger effect = lower value 0.994 | S. cerevisiae deletion strains, locus YDL074C, strain BRE1, stronger effect = lower value 0.949 | S. cerevisiae deletion strains, locus YDL101C, strain DUN1, stronger effect = lower value 0.959 | S. cerevisiae deletion strains, locus YDL134C, strain PPH21, stronger effect = lower value 0.977 | S. cerevisiae deletion strains, locus YDL192W, strain arf1, stronger effect = lower value 0.976 | S. cerevisiae deletion strains, locus YDR001C, strain nth1, stronger effect = lower value 1.01 | S. cerevisiae deletion strains, locus YDR069C, strain doa4, stronger effect = lower value 0.919 | S. cerevisiae deletion strains, locus YDR101C, strain arx1, stronger effect = lower value 0.987 | S. cerevisiae deletion strains, locus YDR150W, strain NUM1, stronger effect = lower value 0.966 | S. cerevisiae deletion strains, locus YDR159W, strain sac3, stronger effect = lower value 0.965 | S. cerevisiae deletion strains, locus YDR162C, strain NBP2, stronger effect = lower value 0.997 | S. cerevisiae deletion strains, locus YDR195W, strain ref2 0.977 | S. cerevisiae deletion strains, locus YDR297W, strain sur2, stronger effect = lower value 0.989 | S. cerevisiae deletion strains, locus YDR318W, strain mcm21, stronger effect = lower value 0.967 | S. cerevisiae deletion strains, locus YDR334W, strain swr1, stronger effect = lower value 1 | S. cerevisiae deletion strains, locus YDR335W, strain msn5, stronger effect = lower value 0.997 | S. cerevisiae deletion strains, locus YDR388W, stronger effect = lower value 0.961 | S. cerevisiae deletion strains, locus YDR392W, strain spt3, stronger effect = lower value 0.921 | S. cerevisiae deletion strains, locus YDR502C, strain sam2, stronger effect = lower value 0.935 | S. cerevisiae deletion strains, locus YEL003W, strain gim4, stronger effect = lower value 0.983 | S. cerevisiae deletion strains, locus YEL037C, strain rad23, stronger effect = lower value 1.01 | S. cerevisiae deletion strains, locus YEL061C, strain CIN8 (second series), stronger effect = lower value 1 | S. cerevisiae deletion strains, locus YEL061C, strain CIN8, stronger effect = lower value 0.97 | S. cerevisiae deletion strains, locus YER015W, strain faa2, stronger effect = lower value 0.983 | S. cerevisiae deletion strains, locus YER016W, strain bim1, stronger effect = lower value 0.996 | S. cerevisiae deletion strains, locus YER110C, stronger effect = lower value 0.975 | S. cerevisiae deletion strains, locus YER111C, strain swi4, stronger effect = lower value 0.984 | S. cerevisiae deletion strains, locus YER155C, strain BEM2 (second series), stronger effect = lower value 0.934 | S. cerevisiae deletion strains, locus YER155C, strain BEM2, stronger effect = lower value 1.02 | S. cerevisiae deletion strains, locus YER167W, strain BCK2, stronger effect = lower value 0.956 | S. cerevisiae deletion strains, locus YFR010W, strain ubp6, stronger effect = lower value 0.978 | S. cerevisiae deletion strains, locus YGL078C, strain dbp3, stronger effect = lower value 0.987 | S. cerevisiae deletion strains, locus YGL167C, strain pmr1, stronger effect = lower value 1 | S. cerevisiae deletion strains, locus YGL173C, strain kem1, stronger effect = lower value 0.97 | S. cerevisiae deletion strains, locus YGL227W, strain vid30, stronger effect = lower value 1 | S. cerevisiae deletion strains, locus YGL240W, strain doc1, stronger effect = lower value 0.949 | S. cerevisiae deletion strains, locus YGL248W, strain PDE1, stronger effect = lower value 0.984 | S. cerevisiae deletion strains, locus YGL253W, strain hxk2, stronger effect = lower value 1 | S. cerevisiae deletion strains, locus YGR135W, strain pre9, stronger effect = lower value 0.941 | S. cerevisiae deletion strains, locus YGR252W, strain gcn5, stronger effect = lower value 1.09 | S. cerevisiae deletion strains, locus YHR013C, strain ard1, stronger effect = lower value 0.969 | S. cerevisiae deletion strains, locus YHR027C, strain rpn1, stronger effect = lower value 0.998 | S. cerevisiae deletion strains, locus YHR030C, strain SLT2, stronger effect = lower value 0.964 | S. cerevisiae deletion strains, locus YHR079C, strain IRE1 (second series), stronger effect = lower value 0.979 | S. cerevisiae deletion strains, locus YHR094C, strain hxt1, stronger effect = lower value 0.999 | S. cerevisiae deletion strains, locus YHR129C, strain ARP1, stronger effect = lower value 0.952 | S. cerevisiae deletion strains, locus YHR142W, strain chs7, stronger effect = lower value 1.02 | S. cerevisiae deletion strains, locus YHR200W, strain rpn10, stronger effect = lower value 0.988 | S. cerevisiae deletion strains, locus YIL066C, strain RNR3, stronger effect = lower value 0.943 | S. cerevisiae deletion strains, locus YIL073C, strain SPO22, stronger effect = lower value 1.01 | S. cerevisiae deletion strains, locus YIL125W, strain kgd1, stronger effect = lower value 0.997 | S. cerevisiae deletion strains, locus YIR030C, strain dcg1, stronger effect = lower value 0.978 | S. cerevisiae deletion strains, locus YJL092W, strain hpr5, stronger effect = lower value 1 | S. cerevisiae deletion strains, locus YJL095W, strain BCK1 (second series), stronger effect = lower value 0.985 | S. cerevisiae deletion strains, locus YJL095W, strain BCK1, stronger effect = lower value 0.882 | S. cerevisiae deletion strains, locus YJL115W, strain asf1, stronger effect = lower value 1.01 | S. cerevisiae deletion strains, locus YJL129C, strain trk1, stronger effect = lower value 1.02 | S. cerevisiae deletion strains, locus YJL134W, strain LCB3, stronger effect = lower value 0.978 | S. cerevisiae deletion strains, locus YJL154C, strain vps35, stronger effect = lower value 1.01 | S. cerevisiae deletion strains, locus YJL164C, strain tpk1, stronger effect = lower value 0.977 | S. cerevisiae deletion strains, locus YJL166W, strain qcr8, stronger effect = lower value 0.983 | S. cerevisiae deletion strains, locus YJL168C, strain set2, stronger effect = lower value 0.983 | S. cerevisiae deletion strains, locus YJL187C, strain SWE1, stronger effect = lower value 0.983 | S. cerevisiae deletion strains, locus YJR043C, strain POL32, stronger effect = lower value 0.936 | S. cerevisiae deletion strains, locus YJR075W, strain HOC1, stronger effect = lower value 0.96 | S. cerevisiae deletion strains, locus YKL068W, stronger effect = lower value 0.965 | S. cerevisiae deletion strains, locus YKL160W, strain elf1, stronger effect = lower value 0.979 | S. cerevisiae deletion strains, locus YKR001C, strain vps1, stronger effect = lower value 0.952 | S. cerevisiae deletion strains, locus YKR026C, strain gcn3, stronger effect = lower value 1.01 | S. cerevisiae deletion strains, locus YKR091W, strain srl3, stronger effect = lower value 0.992 | S. cerevisiae deletion strains, locus YLL001W, strain dnm1, stronger effect = lower value 0.98 | S. cerevisiae deletion strains, locus YLL026W, stronger effect = lower value 0.996 | S. cerevisiae deletion strains, locus YLL041C, strain sdh2, stronger effect = lower value 1.01 | S. cerevisiae deletion strains, locus YLR027C, strain aat2, stronger effect = lower value 0.965 | S. cerevisiae deletion strains, locus YLR102C, strain apc9, stronger effect = lower value 0.98 | S. cerevisiae deletion strains, locus YLR221C, strain rsa3, stronger effect = lower value 0.957 | S. cerevisiae deletion strains, locus YLR258W, strain gsy2, stronger effect = lower value 0.971 | S. cerevisiae deletion strains, locus YLR262C, strain YPT6 (second series), stronger effect = lower value 0.949 | S. cerevisiae deletion strains, locus YLR262C, strain YPT6, stronger effect = lower value 0.773 | S. cerevisiae deletion strains, locus YLR268W, strain sec22, stronger effect = lower value 0.904 | S. cerevisiae deletion strains, locus YLR320W, strain mms22, stronger effect = lower value 0.954 | S. cerevisiae deletion strains, locus YLR330W, strain CHS5, stronger effect = lower value 0.979 | S. cerevisiae deletion strains, locus YLR342W, strain FKS1 (second series), stronger effect = lower value 0.92 | S. cerevisiae deletion strains, locus YLR342W, strain FKS1, stronger effect = lower value 0.968 | S. cerevisiae deletion strains, locus YLR357W, strain rsc2, stronger effect = lower value 0.957 | S. cerevisiae deletion strains, locus YLR370C, strain arc18, stronger effect = lower value 0.983 | S. cerevisiae deletion strains, locus YLR371W, strain rom2, stronger effect = lower value 0.973 | S. cerevisiae deletion strains, locus YLR384C, strain iki3, stronger effect = lower value 0.975 | S. cerevisiae deletion strains, locus YLR418C, strain cdc73, stronger effect = lower value 0.974 | S. cerevisiae deletion strains, locus YML016C, strain PPZ1, stronger effect = lower value 0.974 | S. cerevisiae deletion strains, locus YML032C, strain rad52, stronger effect = lower value 0.94 | S. cerevisiae deletion strains, locus YML120C, strain ndi1, stronger effect = lower value 0.989 | S. cerevisiae deletion strains, locus YML124C, strain tub3, stronger effect = lower value 0.992 | S. cerevisiae deletion strains, locus YMR058W, strain fet3, stronger effect = lower value 0.986 | S. cerevisiae deletion strains, locus YMR078C, strain ctf18, stronger effect = lower value 0.989 | S. cerevisiae deletion strains, locus YMR125W, strain sto1, stronger effect = lower value 0.969 | S. cerevisiae deletion strains, locus YMR129W, stronger effect = lower value 0.981 | S. cerevisiae deletion strains, locus YMR205C, strain PFK2, stronger effect = lower value 0.967 | S. cerevisiae deletion strains, locus YMR223W, strain ubp8, stronger effect = lower value 0.957 | S. cerevisiae deletion strains, locus YMR231W, strain pep5, stronger effect = lower value 0.993 | S. cerevisiae deletion strains, locus YMR263W, strain SAP30, stronger effect = lower value 0.975 | S. cerevisiae deletion strains, locus YMR307W, strain GAS1, stronger effect = lower value 1.09 | S. cerevisiae deletion strains, locus YNL067W, strain RPL9B, stronger effect = lower value 0.964 | S. cerevisiae deletion strains, locus YNL071W, strain lat1, stronger effect = lower value 1 | S. cerevisiae deletion strains, locus YNL153C, strain GIM3, stronger effect = lower value 0.928 | S. cerevisiae deletion strains, locus YNL209W, strain ssb2, stronger effect = lower value 0.982 | S. cerevisiae deletion strains, locus YNL233W, strain BNI4, stronger effect = lower value 0.993 | S. cerevisiae deletion strains, locus YNL248C, strain rpa49, stronger effect = lower value 0.91 | S. cerevisiae deletion strains, locus YNL250W, strain rad50, stronger effect = lower value 0.966 | S. cerevisiae deletion strains, locus YNL271C, strain bni1, stronger effect = lower value 0.987 | S. cerevisiae deletion strains, locus YNL298W, strain CLA4, stronger effect = lower value 0.972 | S. cerevisiae deletion strains, locus YNL307C, strain MCK1, stronger effect = lower value 0.982 | S. cerevisiae deletion strains, locus YNL322C, strain KRE1 (second series), stronger effect = lower value 0.978 | S. cerevisiae deletion strains, locus YNR049C, strain mso1, stronger effect = lower value 0.994 | S. cerevisiae deletion strains, locus YNR052C, strain pop2, stronger effect = lower value 0.966 | S. cerevisiae deletion strains, locus YOL012C, strain htz1 0.792 | S. cerevisiae deletion strains, locus YOL147C, strain pex11, stronger effect = lower value 0.986 | S. cerevisiae deletion strains, locus YOR001W, strain rrp6, stronger effect = lower value 0.954 | S. cerevisiae deletion strains, locus YOR061W, strain CKA2, stronger effect = lower value 0.932 | S. cerevisiae deletion strains, locus YOR069W, strain VPS5, stronger effect = lower value 0.977 | S. cerevisiae deletion strains, locus YOR070C, strain gyp1, stronger effect = lower value 0.966 | S. cerevisiae deletion strains, locus YOR080W, strain dia2, stronger effect = lower value 0.978 | S. cerevisiae deletion strains, locus YOR083W, strain WHI5, stronger effect = lower value 1 | S. cerevisiae deletion strains, locus YOR106W, strain vam3, stronger effect = lower value 0.973 | S. cerevisiae deletion strains, locus YOR136W, strain idh2, stronger effect = lower value 0.986 | S. cerevisiae deletion strains, locus YOR144C, strain elg1, stronger effect = lower value 0.992 | S. cerevisiae deletion strains, locus YOR184W, strain ser1, stronger effect = lower value 0.977 | S. cerevisiae deletion strains, locus YOR265W, strain rbl2, stronger effect = lower value 0.981 | S. cerevisiae deletion strains, locus YOR270C, strain vph1, stronger effect = lower value 0.921 | S. cerevisiae deletion strains, locus YOR290C, strain snf2, stronger effect = lower value 0.967 | S. cerevisiae deletion strains, locus YOR316C, strain cot1, stronger effect = lower value 0.974 | S. cerevisiae deletion strains, locus YPL051W, strain arl3, stronger effect = lower value 0.923 | S. cerevisiae deletion strains, locus YPL078C, strain atp4, stronger effect = lower value 0.992 | S. cerevisiae deletion strains, locus YPL106C, strain sse1, stronger effect = lower value 0.966 | S. cerevisiae deletion strains, locus YPL240C, strain hsp82, stronger effect = lower value 0.995 | S. cerevisiae deletion strains, locus YPL241C, strain CIN2, stronger effect = lower value 0.995 | S. cerevisiae deletion strains, locus YPR119W, strain clb2, stronger effect = lower value 0.99 | S. cerevisiae deletion strains, locus YPR141C, strain kar3, stronger effect = lower value 0.967 | S. cerevisiae deletion strains, locus YPR163C, strain tif3, stronger effect = lower value 0.994 | S. cerevisiae deletion strains, locus YPR167C, strain met16, stronger effect = lower value 0.976 | S. cerevisiae deletion strains, strain wtn01, stronger effect = lower value 0.969 | S. cerevisiae strains, strain wild type, stronger effect = lower value 0.965
active: S. cerevisiae deletion strains, locus YDL185W, strain tfp1, stronger effect = lower value 0.895 | S. cerevisiae deletion strains, locus YDR137W, strain rgp1, stronger effect = lower value 0.813 | S. cerevisiae deletion strains, locus YGL086W, strain mad1, stronger effect = lower value 1.12 [resistant] | S. cerevisiae deletion strains, locus YJL187C, strain SWE1 (second series), stronger effect = lower value 0.767 | S. cerevisiae deletion strains, locus YKL085W, strain MDH1 (second series), stronger effect = lower value 1.11 [resistant] | S. cerevisiae deletion strains, locus YKL085W, strain MDH1, stronger effect = lower value 1.11 [resistant] | S. cerevisiae deletion strains, locus YLR039C, strain RIC1, stronger effect = lower value 0.674 | S. cerevisiae deletion strains, locus YLR058C, strain SHM2, stronger effect = lower value 0.866
